Measurements from PubChem BioAssay (NCATS).
Records with an inconclusive call do not appear. Activity calls are given as the source filed them. Unless noted, calls follow the shape of the dose curve; as a rule, active = well fitted curve in either direction with a large enough effect (not every such curve was filed as active); inconclusive = small, poorly fitted or top-dose-only effect, or another doubt; inactive = flat fitted curve, though single readings scatter.

What was measured:
[1] = AP1 Signaling Pathway (AID 357); details: ME-180 AP-1-bla reporter, EGF-induced, beta-lactamase ratio, 5 h; at 7.69 µM (top of the series) unless noted;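 also: ME-180 reporter cells stimulated with EGF at its EC50 level; % is scaled to controls: 0 for no effect and ±100 for the full control effect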
Procedure, shortened: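 Titration-series screen for positive or negative modulators of EC50 EGF-induced signaling in ME-180 cells carrying an AP-1-driven beta-lactamase reporter. After 5 hours at 37 degrees Celsius, CCF4 460nm/530nm emission ratio gave %Activity; AC50 values derived.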

[2] = target: Cytochrome P450 1A2 (Homo sapiens) (UniProt P05177); assay: p450-cyp1a2 (AID 410; calls by dose curve; also: potency is read from the fitted curve at half-maximal effect;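 as to activity change, negative = inhibition: -100% = full effect of reference inhibitor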)
Procedure, shortened: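 Inhibition was calculated relative to 57 uM furafylline (full inhibition). The reaction used human CYP1A2 at 20nM with Luciferin-ME at its Km, 100uM, driven by an NADPH-regenerating system for 60 min at room temperature.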

[3] = Stat Signaling Pathway (AID 446); details: ME-180 SIE beta-lactamase reporter, IL-6 stimulated, 5 h; at 7.69 µM (top of the series) unless noted;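 also: ME-180 cervical cancer cells given 40 pM IL-6 alongside compound; SIE-controlled beta-lactamase reporter measured as 460/530 nm FRET emission ratio; % is scaled to controls: 0 for no effect and ±100 for the full control effect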
Procedure, shortened: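 ME-180 SIE-bla cells; overnight plating; cpd + IL-6 40 pM, 5 h, 37 C; LiveBLAzer 2.5 h RT; 460/530 nm emission ratio. Normalized to 300 pM IL-6 and 125 nM JAK inhibitor controls.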

[4] = target: Glucocorticoid receptor (Homo sapiens) (UniProt P04150); assay: GR-EFC Redistribution (AID 451; calls by dose curve; also: potency is read from the fitted curve at half-maximal effect); details: CHO-K1 GR-EFC translocation, beta-gal luminescence, 2 h
Procedure, shortened: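 CHO-K1 cells stably expressing nuclear-localized β-gal enzyme acceptor and GR fused C-terminally to the enzyme donor fragment; ligand-driven nuclear translocation restores β-gal by complementation. Compounds titrated up to 46 uM final, 2 h at 37 °C; luminescence read.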

[5] = target: Mitogen-activated protein kinase 10 (Mus musculus) (UniProt Q61831); assay: JNK3 AlphaScreen Assay (AID 530);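 also: kinase came from lysate of stimulated human HepG2 cells; signal reports phosphorylation of biotinylated GST-cJun 1-79 at Ser73 with 10 µM ATP; % is scaled to controls: 0 for no effect and ±100 for the full control effect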
Procedure, shortened: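 JNK3 came from HepG2 lysates pre-activated with IL-1beta and TNF-alpha and phosphorylated biotinylated GST-cJun (1-79) at 10 uM ATP, pH 7.6, room temperature. Compounds were titrated. AlphaScreen signal used anti-phospho-cJun (Ser73) antibody.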

[6] = target: 3',5'-cyclic-AMP phosphodiesterase 4B (Homo sapiens) (UniProt Q07343); assay: qHTS Assay for Inhibitors of PDE-IV (AID 607; active = well fitted activation curve with a large enough effect in the main read-out, with a control signal flat, not every such curve was filed as active; also: % of control where 0% means no effect)
Procedure, shortened: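 ACTOne HEK293 cells carry a modified cAMP-gated CNG channel and express endogenous PDE4; plated 1000 cells/well, compounds up to 22.9 uM final. Membrane-potential dye fluorescence (ex 535/em 590) was read; parental cells received 10 uM forskolin + 100 uM RO 20-1724.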

[7] = target: Cytochrome P450 2C9 (Homo sapiens) (UniProt P11712); assay: qHTS Assay for Inhibitors and Substrates of Cytochrome P450 2C9 (AID 883; active = well fitted curve in the direction sought with a large enough effect; an effect the other way counts as inactive or inconclusive; also: potency is read from the fitted curve at half-maximal effect; nearly all actives have a fitted effect of over 60% in size)
Procedure, shortened: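 Human CYP2C9 (10nM) hydroxylated Luciferin-H (100uM, at its KM) to luciferin in 25mM KPO4. Compound was preincubated 10 min at 37C, then NADPH regeneration started a 60 min reaction at 37C. Luminescence was read after detection reagent, normalized to 57uM sulphaphenazole.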

[8] = target: Cytochrome P450 3A4 (Homo sapiens) (UniProt P08684); assay: qHTS Assay for Activators of Cytochrome P450 3A4 (AID 885; active = well fitted curve in the direction sought with a large enough effect; an effect the other way counts as inactive or inconclusive; also: nearly all actives have a fitted effect of over 65% in size)
Procedure, shortened: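 20nM CYP3A4 + 25uM Luciferin-PPXE (=KM), 200mM KPO4; cpd 10 min RT; NADPH regen, 60 min RT; stop w/ detection buffer, 20 min; luminescence. Normalized to 57 uM ketoconazole.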

[9] = target: Cytochrome P450 2D6 (Homo sapiens) (UniProt P10635); assay: qHTS Assay for Inhibitors and Substrates of Cytochrome P450 2D6 (AID 891; active = well fitted curve in the direction sought with a large enough effect; an effect the other way counts as inactive or inconclusive; also: potency is read from the fitted curve at half-maximal effect; nearly all actives have a fitted effect of over 60% in size)
Procedure, shortened: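 Human CYP2D6 (5 nM) with 30 uM Luciferin-ME EGE (at Km) in 100 mM KPO4, compound preincubated 10 min, then NADPH regeneration system for 60 min at room temperature. Luciferin read by luminescence; normalized to 1.43 uM quinidine.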

[10] = qHTS Assay for Lipid Storage Modulators (AID 1519; calls by dose curve); details: Drosophila S3 cells, BODIPY lipid droplet/cell ratio, laser cytometry, cells loaded with oleic acid; for activity change, negative = inhibition: at 57.5 µM (top of the series)
Procedure, shortened: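 Cells seeded at 5,000 per well were treated with compounds over a concentration series and loaded with oleic acid (400 uM, as added). Lipid droplet fluorescence (488 nm excitation, 500-530 nm channel) was read by laser-scanning cytometry and normalized to 20 uM Triacsin C.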

[11] = Primary qHTS for small molecule stabilizers of the endoplasmic reticulum resident proteome: Secreted ER Calcium Modulated Protein (SERCaMP) assay (AID 1508630; active = well fitted curve in the direction sought with a large enough effect; an effect the other way counts as inactive or inconclusive; also: % is scaled to controls: 0 for no effect and ±100 for the full control effect)
Procedure, shortened: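 GLuc-SERCaMP-expressing SH-SY5Y cells, pretreated 16 h with compound, are challenged with thapsigargin to empty ER calcium stores; after 4 h, coelenterazine is added directly to the medium and luminescence is imaged.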

[12] = NFAT Signaling Pathway (AID 444); details: Jurkat NFAT-bla M1, carbachol, beta-lactamase ratio, 5 h; at 7.69 µM (top of the series) unless noted
Procedure, shortened: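 Jurkat cells carrying an NFAT-driven β-lactamase reporter and co-transfected muscarinic M1 receptor were treated with compound plus carbachol (1 uM final, an EC50 level) for 5 h at 37 °C. CCF4 loading followed for 1 h at RT; 460/530 nm ratio gave %activity.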

[13] = target: Glucocorticoid receptor (Homo sapiens) (UniProt P04150); assay: GR-GFP Redistribution (AID 450;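 active = compounds whose dose series gives a full or clear partial fitted curve of increased nuclear translocation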; also: potency is read from the fitted curve at half-maximal effect); details: U2OS GR-GFP nuclear translocation, laser cytometry, 2 h
[14] = target: Ubiquitin carboxyl-terminal hydrolase 1 (Homo sapiens) (UniProt O94782); assay: Inhibitors of USP1/UAF1: Pilot qHTS (AID 504865; active = well fitted curve in the direction sought with a large enough effect; an effect the other way counts as inactive or inconclusive;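 also: rhodamine fluorescence freed from ubiquitin-rhodamine substrate followed over time; top concentration of the series differs between compounds; % is scaled to controls: 0 for no effect and ±100 for the full control effect; nearly all actives have a fitted effect of over 35% in size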)
Procedure, shortened: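 Deubiquitinase activity followed as kinetic rhodamine fluorescence release from 150 nM Ub-Rho. 1 nM USP1/UAF1 with compound, after 15 min room-temperature preincubation, in HEPES pH 7.8 buffer containing TCEP, EDTA, BSA and Tween-20.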

[15] = target: Cytochrome P450 2C19 (Homo sapiens) (UniProt P33261); assay: qHTS Assay for Inhibitors and Substrates of Cytochrome P450 2C19 (AID 899; active = well fitted curve in the direction sought with a large enough effect; an effect the other way counts as inactive or inconclusive; also: % is scaled to controls: 0 for no effect and ±100 for the full control effect; nearly all actives have a fitted effect of over 60% in size)
Procedure, shortened: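 Human CYP2C19 (5nM) with Luciferin-H EGE at 10uM (its KM) in 50mM KPO4 was preincubated with compound for 10 min at 37C. NADPH regeneration started a 60 min 37C reaction. Luciferin was read by luminescence, normalized to 57uM ketoconazole.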

[16] = Confirmation and Secondary Assay for Modulators of Hemoglobin Beta Chain Splicing at IVS2 654 locus (AID 910; active = well fitted curve in the direction sought with a large enough effect; an effect the other way counts as inactive or inconclusive;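 also: per-well total GFP intensity by laser scanning cytometry after 2-day treatment; % of control where 0% means no effect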)
Procedure, shortened: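 HeLa cells stably carrying EGFP interrupted by mutant beta-globin IVS2-654 intron (CMV-driven) were treated with compound for 2 days at 37C; corrected splicing was scored as total peak GFP intensity per well (488 nm excitation, 500-520 nm emission).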

[17] = Confirmation and Secondary Assay for Modulators of Hemoglobin Beta Chain Splicing at IVS2 705 locus (AID 930; active = well fitted curve in the direction sought with a large enough effect; an effect the other way counts as inactive or inconclusive;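 also: HeLa cells stably expressing the EGFP-705 splicing reporter; % of control where 0% means no effect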)
Procedure, shortened: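 Restored EGFP fluorescence after 2-day compound exposure reports splicing correction in IVS2-705 EGFP reporter HeLa cells; positive control was 500 nM splice-blocking PNA oligo. Signal measured as well total peak GFP intensity (488 nm excitation).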

[18] = target: Cytochrome P450 3A4 (Homo sapiens) (UniProt P08684); assay: qHTS Assay for Inhibitors and Substrates of Cytochrome P450 3A4 (AID 884; active = well fitted curve in the direction sought with a large enough effect; an effect the other way counts as inactive or inconclusive; also: potency is read from the fitted curve at half-maximal effect; nearly all actives have a fitted effect of over 50% in size)
Procedure, shortened: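 20 nM human CYP3A4 with 25 uM Luciferin-PPXE (at KM) in 200 mM KPO4, preincubated 10 min with compound; NADPH regeneration started a 60 min RT reaction. Luciferin detected by luminescence, normalized to 57 uM ketoconazole as full inhibition.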

[19] = qHTS Assay for Identification of Small Molecule Agonists for Hypoxia Response Element Signaling Pathway (AID 914; active = well fitted activation curve with a large enough effect in the signal ratio, with a control signal flat, not every such curve was filed as active; the % refers to the signal ratio; also: % of control where 0% means no effect); details: ME-180 (cervical carcinoma) HRE-bla reporter, beta-lactamase ratio, CoCl2, 17 h; activation: stronger effect = higher value
Procedure, shortened: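 AC50 values come from titration-series %Activity, taken as the 460/530nm ratio of CCF4 fluorescence (excitation 405nm). CellSensor HRE-bla ME-180 cells were treated 17 hours at 37 C with compound plus an EC50 level of CoCl2.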

[20] = measured here: cell count channel max response
[21] = measured here: lipid channel max response

Sequence of Cytochrome P450 3A4 (Homo sapiens) (P08684 whole entry, looked up): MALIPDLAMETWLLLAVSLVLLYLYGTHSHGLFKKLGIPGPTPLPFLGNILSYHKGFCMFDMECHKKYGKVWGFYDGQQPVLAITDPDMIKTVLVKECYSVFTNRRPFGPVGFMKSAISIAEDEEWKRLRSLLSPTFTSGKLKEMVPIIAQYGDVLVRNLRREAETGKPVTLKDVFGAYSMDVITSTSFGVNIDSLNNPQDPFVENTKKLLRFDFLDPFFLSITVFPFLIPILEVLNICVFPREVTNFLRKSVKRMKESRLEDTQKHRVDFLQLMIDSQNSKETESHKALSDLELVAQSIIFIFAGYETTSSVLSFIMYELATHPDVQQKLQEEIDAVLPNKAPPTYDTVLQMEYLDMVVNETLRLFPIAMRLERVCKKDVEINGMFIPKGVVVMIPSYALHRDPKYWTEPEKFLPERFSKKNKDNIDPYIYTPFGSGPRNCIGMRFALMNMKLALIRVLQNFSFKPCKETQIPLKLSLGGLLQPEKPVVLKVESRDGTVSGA
Sequence of Glucocorticoid receptor (Homo sapiens) (P04150 whole entry, looked up, the tested form may be a part): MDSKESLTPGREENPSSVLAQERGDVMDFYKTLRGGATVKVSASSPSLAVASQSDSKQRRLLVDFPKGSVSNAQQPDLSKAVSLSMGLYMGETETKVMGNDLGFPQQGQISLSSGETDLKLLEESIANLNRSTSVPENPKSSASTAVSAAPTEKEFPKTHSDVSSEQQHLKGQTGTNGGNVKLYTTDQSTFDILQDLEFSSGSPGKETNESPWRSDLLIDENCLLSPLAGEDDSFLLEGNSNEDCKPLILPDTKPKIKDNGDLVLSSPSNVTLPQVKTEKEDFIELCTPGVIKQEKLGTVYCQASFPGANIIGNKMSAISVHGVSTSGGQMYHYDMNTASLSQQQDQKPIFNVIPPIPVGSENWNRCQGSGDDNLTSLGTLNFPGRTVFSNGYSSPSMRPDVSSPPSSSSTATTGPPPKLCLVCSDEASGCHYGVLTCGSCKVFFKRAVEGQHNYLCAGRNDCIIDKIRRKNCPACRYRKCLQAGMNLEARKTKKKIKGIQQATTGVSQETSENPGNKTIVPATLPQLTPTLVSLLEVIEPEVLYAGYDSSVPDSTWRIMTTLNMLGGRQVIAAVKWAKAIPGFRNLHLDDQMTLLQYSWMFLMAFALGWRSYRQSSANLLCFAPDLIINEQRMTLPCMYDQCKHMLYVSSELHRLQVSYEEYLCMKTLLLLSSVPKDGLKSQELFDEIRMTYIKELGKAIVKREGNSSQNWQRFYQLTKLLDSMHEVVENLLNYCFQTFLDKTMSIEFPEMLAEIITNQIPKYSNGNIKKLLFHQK
Sequence of 3',5'-cyclic-AMP phosphodiesterase 4B (Homo sapiens) (Q07343 whole entry, looked up): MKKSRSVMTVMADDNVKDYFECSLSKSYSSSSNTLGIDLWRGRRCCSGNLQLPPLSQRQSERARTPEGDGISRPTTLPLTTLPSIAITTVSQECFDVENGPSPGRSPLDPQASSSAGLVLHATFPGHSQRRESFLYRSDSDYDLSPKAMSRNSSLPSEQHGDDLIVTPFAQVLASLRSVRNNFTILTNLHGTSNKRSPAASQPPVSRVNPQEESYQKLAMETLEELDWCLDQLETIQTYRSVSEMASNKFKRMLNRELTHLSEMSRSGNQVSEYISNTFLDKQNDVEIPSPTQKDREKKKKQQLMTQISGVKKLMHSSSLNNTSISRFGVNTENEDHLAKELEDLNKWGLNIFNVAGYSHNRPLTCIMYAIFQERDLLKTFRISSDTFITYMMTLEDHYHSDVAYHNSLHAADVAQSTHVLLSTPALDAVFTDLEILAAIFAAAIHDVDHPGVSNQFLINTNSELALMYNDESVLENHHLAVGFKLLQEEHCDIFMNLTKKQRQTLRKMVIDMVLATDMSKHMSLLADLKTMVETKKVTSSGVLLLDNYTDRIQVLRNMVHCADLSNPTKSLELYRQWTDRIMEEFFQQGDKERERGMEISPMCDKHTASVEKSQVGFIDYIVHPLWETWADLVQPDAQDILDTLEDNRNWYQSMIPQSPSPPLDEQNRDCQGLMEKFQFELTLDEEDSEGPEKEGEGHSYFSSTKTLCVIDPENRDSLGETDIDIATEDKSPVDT
Sequence of Ubiquitin carboxyl-terminal hydrolase 1 (Homo sapiens) (O94782 whole entry, looked up): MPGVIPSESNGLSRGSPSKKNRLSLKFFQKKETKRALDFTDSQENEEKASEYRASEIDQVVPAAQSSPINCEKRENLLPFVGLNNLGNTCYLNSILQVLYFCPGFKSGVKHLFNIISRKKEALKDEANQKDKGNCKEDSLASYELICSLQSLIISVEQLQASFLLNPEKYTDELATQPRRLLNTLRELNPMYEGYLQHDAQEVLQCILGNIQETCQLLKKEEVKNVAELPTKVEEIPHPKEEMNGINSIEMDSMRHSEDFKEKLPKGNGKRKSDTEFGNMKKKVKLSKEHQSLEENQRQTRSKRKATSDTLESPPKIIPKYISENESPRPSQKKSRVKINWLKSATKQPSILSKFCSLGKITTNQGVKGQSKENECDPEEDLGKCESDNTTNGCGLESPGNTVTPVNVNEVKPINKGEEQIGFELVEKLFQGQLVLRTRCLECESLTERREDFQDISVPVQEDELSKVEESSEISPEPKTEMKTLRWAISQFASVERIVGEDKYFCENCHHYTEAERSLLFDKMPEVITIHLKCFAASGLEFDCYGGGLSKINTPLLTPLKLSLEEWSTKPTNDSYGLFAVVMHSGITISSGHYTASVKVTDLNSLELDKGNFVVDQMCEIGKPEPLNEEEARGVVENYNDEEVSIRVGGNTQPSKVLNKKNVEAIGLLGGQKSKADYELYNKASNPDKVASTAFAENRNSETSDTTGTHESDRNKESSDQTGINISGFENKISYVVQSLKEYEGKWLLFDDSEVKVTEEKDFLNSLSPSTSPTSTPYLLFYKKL
Sequence of Cytochrome P450 1A2 (Homo sapiens) (P05177 whole entry, looked up): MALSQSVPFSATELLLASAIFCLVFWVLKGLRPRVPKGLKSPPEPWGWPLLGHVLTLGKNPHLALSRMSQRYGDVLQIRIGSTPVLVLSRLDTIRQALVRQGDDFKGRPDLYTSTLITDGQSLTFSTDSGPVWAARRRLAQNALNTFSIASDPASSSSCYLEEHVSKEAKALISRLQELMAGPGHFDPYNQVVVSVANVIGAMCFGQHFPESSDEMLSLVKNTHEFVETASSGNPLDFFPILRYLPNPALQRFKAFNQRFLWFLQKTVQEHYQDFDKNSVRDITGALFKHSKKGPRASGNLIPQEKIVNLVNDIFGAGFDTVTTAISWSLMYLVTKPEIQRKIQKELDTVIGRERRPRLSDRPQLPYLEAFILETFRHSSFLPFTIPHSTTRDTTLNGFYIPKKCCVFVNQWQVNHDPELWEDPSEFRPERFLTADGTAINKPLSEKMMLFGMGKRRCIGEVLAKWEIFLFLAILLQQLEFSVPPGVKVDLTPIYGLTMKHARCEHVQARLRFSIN
Sequence of Cytochrome P450 2C19 (Homo sapiens) (P33261 whole entry, looked up): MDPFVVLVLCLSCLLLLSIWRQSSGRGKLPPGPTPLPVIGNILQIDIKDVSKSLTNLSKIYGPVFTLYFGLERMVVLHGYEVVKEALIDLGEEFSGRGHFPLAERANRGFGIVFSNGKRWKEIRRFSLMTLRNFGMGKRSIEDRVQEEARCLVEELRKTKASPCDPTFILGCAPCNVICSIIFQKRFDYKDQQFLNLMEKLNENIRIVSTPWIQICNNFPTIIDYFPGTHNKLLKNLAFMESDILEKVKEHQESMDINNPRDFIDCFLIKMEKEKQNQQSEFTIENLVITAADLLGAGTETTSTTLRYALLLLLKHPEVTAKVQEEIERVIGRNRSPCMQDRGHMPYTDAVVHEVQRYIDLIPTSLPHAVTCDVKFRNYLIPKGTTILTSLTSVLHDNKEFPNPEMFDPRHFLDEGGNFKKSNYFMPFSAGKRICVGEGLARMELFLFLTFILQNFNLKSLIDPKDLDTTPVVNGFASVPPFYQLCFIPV
Sequence of Cytochrome P450 2D6 (Homo sapiens) (P10635 whole entry, looked up): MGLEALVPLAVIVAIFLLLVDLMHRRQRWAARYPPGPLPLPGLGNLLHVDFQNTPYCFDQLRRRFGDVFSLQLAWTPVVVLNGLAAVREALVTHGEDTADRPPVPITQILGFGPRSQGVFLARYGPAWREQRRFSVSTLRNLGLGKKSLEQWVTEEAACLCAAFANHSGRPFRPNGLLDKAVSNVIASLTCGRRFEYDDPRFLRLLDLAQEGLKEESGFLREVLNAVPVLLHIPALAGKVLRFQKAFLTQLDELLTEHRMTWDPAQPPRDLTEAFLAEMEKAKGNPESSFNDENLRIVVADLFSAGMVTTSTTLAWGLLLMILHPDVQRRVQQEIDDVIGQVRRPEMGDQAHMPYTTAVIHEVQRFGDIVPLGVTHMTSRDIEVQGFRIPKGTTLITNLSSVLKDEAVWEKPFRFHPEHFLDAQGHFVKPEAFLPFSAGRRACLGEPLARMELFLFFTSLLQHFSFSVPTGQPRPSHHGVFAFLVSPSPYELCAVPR
Sequence of Cytochrome P450 2C9 (Homo sapiens) (P11712 whole entry, looked up): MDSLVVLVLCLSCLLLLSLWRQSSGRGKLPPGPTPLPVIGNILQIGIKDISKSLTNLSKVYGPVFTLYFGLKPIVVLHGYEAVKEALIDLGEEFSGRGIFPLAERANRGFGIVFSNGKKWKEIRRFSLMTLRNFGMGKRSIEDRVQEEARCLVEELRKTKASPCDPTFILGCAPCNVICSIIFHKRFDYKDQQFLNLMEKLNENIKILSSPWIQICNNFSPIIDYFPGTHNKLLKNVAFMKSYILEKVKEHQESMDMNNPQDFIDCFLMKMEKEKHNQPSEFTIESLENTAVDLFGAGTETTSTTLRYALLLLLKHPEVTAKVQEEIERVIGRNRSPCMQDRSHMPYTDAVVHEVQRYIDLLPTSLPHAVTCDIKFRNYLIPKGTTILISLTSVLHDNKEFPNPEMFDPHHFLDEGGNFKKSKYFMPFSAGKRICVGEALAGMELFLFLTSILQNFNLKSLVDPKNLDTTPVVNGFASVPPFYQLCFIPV

Cn1cccc1C(=O)N1CCC2(CCCN(Cc3ccncc3)C2)CC1
active: Potency [2] 15.8 µM | Potency [7] 1.58 µM | Potency [9] 7.94 µM
14.6%: max response [10, 21]
inactive: activity change, negative = inhibition [1] -7.26% | activity, negative = inhibition [3] 7.75% | Potency [4] > 46 µM | Potency [5] | Potency [6] | Potency [8] | activity change, negative = inhibition [10] 7.27% | outcome [11]
1.45%: max response [10, 20]

CC(=O)N1CCC[C@@]2(CCN(Cc3ccc(C#N)cc3)C2)C1
7.32%: max response [10, 20]
8.41%: max response [10, 21]
inactive: activity change, negative = inhibition [1] -11.7% | activity change, negative = inhibition [12] 2.49% | Potency [4] > 46 µM | Potency [5] | Potency [6] | activity change, negative = inhibition [10] 2.62% | outcome [11]

O=S(=O)(c1ccccc1)N1CCC[C@@]2(CCN(c3ncccn3)C2)C1
6.87%: max response [10, 20]
13%: max response [10, 21]
inactive: activity change, negative = inhibition [1] -0.184% | activity change, negative = inhibition [12] 27.1% | activity, negative = inhibition [3] -4.75% | Potency [4] > 46 µM | Potency [5] | Potency [6] | activity change, negative = inhibition [10] 4.79% | outcome [11]

Clc1cccc2c1CN(C1=NCCN1)C2
12.9%: max response [10, 20]
20.6%: max response [10, 21]
inactive: Potency [13] > 46 µM | Potency [4] > 46 µM | Potency [5] | Potency [6] | activity change, negative = inhibition [10] 3.4% | Potency [14] | outcome [11]
active: Potency [2] 0.398 µM

O=C(c1ccco1)N1CCC[C@@]2(CCN(c3ccccn3)C2)C1
inactive: activity change, negative = inhibition [1] 4.46% | activity change, negative = inhibition [12] -3.78% | activity, negative = inhibition [3] -0.822% | Potency [4] > 46 µM | Potency [5] | Potency [6] | activity change, negative = inhibition [10] 4.34% | outcome [11]
30%: max response [10, 21]
22.6%: max response [10, 20]

N[C@H](C(=O)O)c1ccc(O)c(C(=O)O)c1
22.5%: max response [10, 21]
18.1%: max response [10, 20]
inactive: Potency [2] | Potency [13] > 46 µM | Potency [5] | Potency [6] | Potency [15] | activity change, negative = inhibition [10] 1.32% | Potency [14] | outcome [11]

COc1ccccc1CN1CCCC2(CCN(C(=O)c3cc(C(F)(F)F)cc(C(F)(F)F)c3)CC2)C1
1.79%: max response [10, 21]
inactive: activity change, negative = inhibition [1] 16.7% | Potency [4] > 46 µM | Potency [5] | Potency [6] | activity change, negative = inhibition [10] 3.12% | outcome [11]
-3.38%: max response [10, 20]

CC(=O)NCCNc1ncncc1-c1ccccc1C(F)(F)F
-8.94%: max response [10, 21]
-7.27%: max response [10, 20]
inactive: activity change, negative = inhibition [1] 1.26% | Potency [2] | activity, negative = inhibition [3] 6.6% | Potency [13] > 46 µM | Potency [4] > 46 µM | Potency [5] | Potency [6] | Potency [8] | Potency [16] | outcome [17] | activity change, negative = inhibition [10] -1.77% | Potency [14] | outcome [11]

COc1ccccc1CN1CCC2(CC1)CCN(C(=O)c1csnn1)CC2
16.4%: max response [10, 20]
24.4%: max response [10, 21]
inactive: activity change, negative = inhibition [1] 0.316% | activity, negative = inhibition [3] -5.49% | Potency [4] > 46 µM | Potency [5] | Potency [6] | Potency [8] | activity change, negative = inhibition [10] 5.71% | outcome [11]

Cn1cc(C(F)(F)F)nc1-c1ccc(OC[C@@H](O)CNCCOc2ccc(O)c(C(N)=O)c2)cc1
-2.61%: max response [10, 21]
inactive: activity change, negative = inhibition [12] -4.88% [at 38 µM] | Potency [13] > 46 µM | Potency [4] > 46 µM | Potency [5] | Potency [6] | activity change, negative = inhibition [10] 1.54% | outcome [11]
-4.45%: max response [10, 20]

COc1ccc(Oc2ncc3nc(-c4ccc(F)cc4)c(=O)n(C)c3n2)cc1
18%: max response [10, 20]
active: Potency [2] 2 µM | Potency [18] 3.98 µM
inactive: activity change, negative = inhibition [12] -22.3% | activity, negative = inhibition [3] 12.3% | Potency [13] > 9.22 µM | Potency [4] > 46 µM | Potency [5] | Potency [6] | Potency [8] | activation [19] 16.5% | activity change, negative = inhibition [10] 4.46% | outcome [11]
24.3%: max response [10, 21]

Cc1cnc(CNc2cc(-c3ccoc3)ncn2)cn1
14.7%: max response [10, 21]
inactive: activity change, negative = inhibition [12] 1.34% | activity, negative = inhibition [3] -9.44% | Potency [13] > 46 µM | Potency [4] > 46 µM | Potency [5] | Potency [6] | outcome [17] | activity change, negative = inhibition [10] 3.62% | outcome [11]
active: Potency [2] 25.1 µM
9.95%: max response [10, 20]

CNc1ncnc2ccc(-c3cccc(NS(C)(=O)=O)c3)cc12
inactive: activity change, negative = inhibition [1] -20.9% | activity, negative = inhibition [3] -3.45% | Potency [13] > 46 µM | Potency [4] > 46 µM | Potency [5] | Potency [6] | Potency [8] | Potency [16] | outcome [17] | activity change, negative = inhibition [10] 1.53% | outcome [11]
-9.5%: max response [10, 20]
-9.46%: max response [10, 21]
active: Potency [2] 0.316 µM

CS(=O)(=O)Nc1cccc(-c2nc(NCCN3CCOCC3)c3ccccc3n2)c1
inactive: activity change, negative = inhibition [1] -21.3% | activity, negative = inhibition [3] -7.39% | Potency [13] > 46 µM | Potency [4] > 46 µM | Potency [5] | Potency [6] | Potency [8] | Potency [16] | activity change, negative = inhibition [10] 9.69% | outcome [11]
-5.53%: max response [10, 20]
active: Potency [2] 25.1 µM
2.51%: max response [10, 21]
